40 sequences from the supplement of paper PMC6555819 can be followed below.

One test has as its system PPARg:RXRa 90nM:30nM, anti-RXR (NR concentration 90 nM, RXRa partner concentration 30 nM). Kind of test: PBM binding z-score (relative to random genomic background probes); higher = stronger binding; sequences stand for … in GC…GCGATTGACAGCGTAGAATGAAGG
In short, it runs like this:
(§1)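 Random background probes are the reference for binding z-scores. These scores derive from regression-normalized fluorescence on custom Agilent 4×180K protein-binding microarrays incubated 1 h with ligand-free nuclear receptor dimers. Binding was detected with antibodies against each partner (one per run).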
TCAGACACGTGAAGGTAACTCAGGTACGCAGTCG showed a PBM binding z-score of 2.58.

CCTACTGGGCCATTCAAAGGTCATTGATCATATG: the PBM binding z-score stood at 3.35.

CGTCAAAGTTCAAGGTAACGTATCAGAAAGCAGC registered a PBM binding z-score of 3.65.

For CCGTGTAGGTTATGGGGCATTCAGGCAACGGTGA, the PBM binding z-score was determined as 3.16.

Take CGTCCAAGGTCAATGCTAGGTCCGTGAAAGCATT: the PBM binding z-score was found to be 2.86.

Regarding TCTTGTAGATCAAGCAGGTTACGAAAGCCTGAGT, the PBM binding z-score was 1.88.

The sequence ATCTCTAGGTAAAGTTCAGTGCAAGATCGATAGA returned a PBM binding z-score of 4.43.

AGTCAAAGTTCATCTAGGTGACGTAAGATATGCT returned a PBM binding z-score of 5.48.

Turning to CGTCCAAGATCAGAGAGGTCAGTGAATGCCGAGT, the PBM binding z-score came out at 0.0792.

In turn, CAGCCTAGGTCAGAGCCAGTATAGGAGGAACGTT returned a PBM binding z-score of 0.234.

For the sequence GCTAGCTGGTCAGTAAAAGGTCACACACCGGTCG, the PBM binding z-score is 3.75.

For the sequence TCTGCTAGCTCAACGATGGTCAGCTAATCTGCTA, the PBM binding z-score worked out at 0.838.

For AGAATGAGGTTATACGTAGATTAGGGAAGAAAGT, the PBM binding z-score was 1.76.

In the case of TCTTGTAGATCAATTGAGGTTAAGAAAGTGCGCT, the PBM binding z-score came out at 2.2.

As to GGAACGAGGGCAACTTGATAGCAGAGTTTGATGG, the PBM binding z-score came out at 0.883.

As for TCGAGTAAGTTAGGGGCATTCAGAATGGCGTCGA, the PBM binding z-score was found to be 0.613.

With CCTACTGGGCCAAAGGTCATTGCTTCCAATGCTC, the PBM binding z-score worked out at 11.1.

TTACCAAGGTGAAGATCGTTGATCCCTCTGTAGA showed a PBM binding z-score of 0.575.

Consider CCAGGCAGGTGAAAGGTAACTCAGTCTGGTACGC, for which the PBM binding z-score was 7.19.

In turn, CCTCGGAGGACAGAAGGTCAGAGGTGTCCGCTTT yielded a PBM binding z-score of 0.771.

Consider GCGACTGGGGCAAAGCAGGTTACCATTAGGTTGG, for which the PBM binding z-score is 0.675.

TCTCGGAGAACACGAAAGGTCAGAGCTCGACATC: the PBM binding z-score was 2.25.

As to CCTTACGGGTCAAGAGGTTATAGCACGACGAGCG, the PBM binding z-score stood at 4.29.

Turning to TAGCCTAGGTCGTGGGCCAGTATACCACGCGAAC, the PBM binding z-score was -0.0658.

TCATATAGGTAAATGCTAGGTGAAGGTCCGATCT displayed a PBM binding z-score of 2.91.

In turn, CCGAGTAGGTTATGGGGCATTCTGGCAACGGTGA yielded a PBM binding z-score of 3.6.

TCATATAGGTTAACAGGTGAAAGTCCGTAAGTTA displayed a PBM binding z-score of 4.91.

Take CCTCGGAGGACAGAAGGTCAGAGATGTCCGCTTT: the PBM binding z-score was 0.432.

With GCTTGTAGATCAATGTTAAGAAAGACTAAGCTAA, the PBM binding z-score is -0.416.

For the sequence GGAACGAAGGCAAGTTGATAGCAGAGTTTGATGG, the PBM binding z-score was -0.674.

As to CCTAGTTGGCCAGGAGGTCACACACCGGATATGA, the PBM binding z-score is 2.2.

The sequence GATACAGGATCAAGGCCAGAGTACGCGTATTGAT had a PBM binding z-score of 0.052.

ATATGTAGGTTATCGAGTCATTCAGTTTGCGCAT registered a PBM binding z-score of 3.27.

In the case of ACTATCAGTTGACTTAGGGCAACCGATACGACGC, the PBM binding z-score amounted to 0.385.

Regarding CATACAAGGTCAGCTAGGCCAGAGTAGGGACGGC, the PBM binding z-score was 2.45.

CGTCGAAGTTCAACTAAGGTAACGTAAAGCACGC: the PBM binding z-score turned out to be 1.23.

Take ATATGTAGGTTATATCCGGGTCATTCAGGCTATG: the PBM binding z-score was 3.33.

For the sequence TCTGGTTGGTCACGGAGGTCACACACGACGGGTA, the PBM binding z-score was found to be 3.15.

In the case of TCGAGTAGGTTAGTCGGGGCATGCAGCCAACATA, the PBM binding z-score amounted to 0.884.

In turn, CCTAACGGGTCACGAGGTTATAGCACGACGAGCG came in with a PBM binding z-score of 4.48.

The next test relates to PPARg:RXRa DBDmut IVT, anti-RXR (DBD mutation: RXRa K156A/R161A, NR concentration 270 nM, RXRa partner concentration 90 nM). The description is as above. In short, it runs like this:
as §1
TCAGACACGTGAAGGTAACTCAGGTACGCAGTCG had a PBM binding z-score of 2.01.

Regarding CCTACTGGGCCATTCAAAGGTCATTGATCATATG, the PBM binding z-score was determined as 4.67.

CGTCAAAGTTCAAGGTAACGTATCAGAAAGCAGC: the PBM binding z-score stood at 1.16.

Turning to CCGTGTAGGTTATGGGGCATTCAGGCAACGGTGA, the PBM binding z-score was determined as 2.12.

In the case of CGTCCAAGGTCAATGCTAGGTCCGTGAAAGCATT, the PBM binding z-score came to 2.99.

TCTTGTAGATCAAGCAGGTTACGAAAGCCTGAGT registered a PBM binding z-score of 1.76.

ATCTCTAGGTAAAGTTCAGTGCAAGATCGATAGA had a PBM binding z-score of 2.92.

AGTCAAAGTTCATCTAGGTGACGTAAGATATGCT had a PBM binding z-score of 1.67.

CGTCCAAGATCAGAGAGGTCAGTGAATGCCGAGT: the PBM binding z-score turned out to be 0.179.

CAGCCTAGGTCAGAGCCAGTATAGGAGGAACGTT came in with a PBM binding z-score of 1.93.

Sequence GCTAGCTGGTCAGTAAAAGGTCACACACCGGTCG registered a PBM binding z-score of 0.546.

As to TCTGCTAGCTCAACGATGGTCAGCTAATCTGCTA, the PBM binding z-score is 0.317.

Turning to AGAATGAGGTTATACGTAGATTAGGGAAGAAAGT, the PBM binding z-score was determined as 3.81.

Turning to TCTTGTAGATCAATTGAGGTTAAGAAAGTGCGCT, the PBM binding z-score is 2.06.

On to GGAACGAGGGCAACTTGATAGCAGAGTTTGATGG, for which the PBM binding z-score came to 4.45.

Sequence TCGAGTAAGTTAGGGGCATTCAGAATGGCGTCGA came in with a PBM binding z-score of 0.867.

CCTACTGGGCCAAAGGTCATTGCTTCCAATGCTC registered a PBM binding z-score of 5.34.

TTACCAAGGTGAAGATCGTTGATCCCTCTGTAGA yielded a PBM binding z-score of 1.37.

CCAGGCAGGTGAAAGGTAACTCAGTCTGGTACGC showed a PBM binding z-score of 2.16.

CCTCGGAGGACAGAAGGTCAGAGGTGTCCGCTTT yielded a PBM binding z-score of -0.101.

GCGACTGGGGCAAAGCAGGTTACCATTAGGTTGG displayed a PBM binding z-score of 4.83.

Regarding TCTCGGAGAACACGAAAGGTCAGAGCTCGACATC, the PBM binding z-score came out at 1.25.

CCTTACGGGTCAAGAGGTTATAGCACGACGAGCG displayed a PBM binding z-score of 2.73.

For TAGCCTAGGTCGTGGGCCAGTATACCACGCGAAC, the PBM binding z-score is -0.693.

Consider TCATATAGGTAAATGCTAGGTGAAGGTCCGATCT, for which the PBM binding z-score was determined as 4.03.

As for CCGAGTAGGTTATGGGGCATTCTGGCAACGGTGA, the PBM binding z-score worked out at 3.05.

For the sequence TCATATAGGTTAACAGGTGAAAGTCCGTAAGTTA, the PBM binding z-score came out at 5.79.

On to CCTCGGAGGACAGAAGGTCAGAGATGTCCGCTTT, for which the PBM binding z-score was -0.271.

In turn, GCTTGTAGATCAATGTTAAGAAAGACTAAGCTAA registered a PBM binding z-score of 1.38.

Sequence GGAACGAAGGCAAGTTGATAGCAGAGTTTGATGG displayed a PBM binding z-score of -0.11.

The sequence CCTAGTTGGCCAGGAGGTCACACACCGGATATGA came in with a PBM binding z-score of 0.473.

In turn, GATACAGGATCAAGGCCAGAGTACGCGTATTGAT registered a PBM binding z-score of -0.344.

Turning to ATATGTAGGTTATCGAGTCATTCAGTTTGCGCAT, the PBM binding z-score was 6.65.

ACTATCAGTTGACTTAGGGCAACCGATACGACGC gave a PBM binding z-score of -0.371.

The sequence CATACAAGGTCAGCTAGGCCAGAGTAGGGACGGC yielded a PBM binding z-score of 2.49.

Regarding CGTCGAAGTTCAACTAAGGTAACGTAAAGCACGC, the PBM binding z-score is -0.101.

ATATGTAGGTTATATCCGGGTCATTCAGGCTATG returned a PBM binding z-score of 6.81.

Sequence TCTGGTTGGTCACGGAGGTCACACACGACGGGTA displayed a PBM binding z-score of 1.74.

Sequence TCGAGTAGGTTAGTCGGGGCATGCAGCCAACATA yielded a PBM binding z-score of 2.41.

On to CCTAACGGGTCACGAGGTTATAGCACGACGAGCG, for which the PBM binding z-score was 3.39.
